This is part of a sample that, as a whole, favours compounds with a hit. Of some 79,000 tested, about 15% had one in any assay. Calls of active or inactive are those of the source. Cut-off read from the data, not from the text of the source: active = growth inhibition above about 70%; inactive = the rest.
How the values were obtained:
[1] = NCI Yeast Anticancer Drug Screen. Data for the wt1 strain (AID 149);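 note: 0% = growth of vehicle-treated wt1 cultures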; conditions: S. cerevisiae wt1 strain (SPY 50644) growth inhibition, hits give high values
How it was run: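 Readout: yeast growth inhibition, normalised to vehicle controls, in the wt1 strain exposed to test compounds.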

[2] = NCI Yeast Anticancer Drug Screen. Data for the rad50EPP+ strain (AID 151);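 note: 0% = growth of vehicle-treated control cultures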; conditions: S. cerevisiae rad50 mutant strain, hits give high values
How it was run: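 In this screen, rad50EPP+ yeast were exposed to compounds. Growth inhibition was scored against vehicle-treated controls.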

[3] = NCI Yeast Anticancer Drug Screen. Data for the mgt1 strain (AID 153); conditions: S. cerevisiae mgt1 mutant growth inhibition, hits give high values
How it was run: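 mgt1 strain exposed; growth vs vehicle control recorded as inhibition.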

[4] = NCI Yeast Anticancer Drug Screen. Data for the rad50 strain (AID 155);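 note: 0% = growth of vehicle-only cultures of the same strain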; conditions: S. cerevisiae rad50 strain growth inhibition, hits give high values
How it was run: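 Compounds were tested on a yeast strain with an engineered DNA damage repair alteration; the reported value is growth inhibition normalised to vehicle treatment.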

[5] = NCI Yeast Anticancer Drug Screen. Data for the mec2-1 strain (AID 157); conditions: S. cerevisiae mec2-1 strain, hits give high values
How it was run: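 Vehicle-treated cultures served as reference for growth inhibition of compound-exposed mec2-1 yeast.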

[6] = NCI Yeast Anticancer Drug Screen. Data for the rad14 strain (AID 159);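 note: 0% = growth of vehicle-treated control cultures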; conditions: S. cerevisiae rad14 strain growth inhibition, hits give high values
How it was run: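 Compound-treated yeast with a defined DNA-repair lesion; growth inhibition normalised to vehicle-treated cultures.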

[7] = NCI Yeast Anticancer Drug Screen. Data for the sgs1 mgt1 strain (AID 161);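 note: 0% = growth of cultures given vehicle only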; conditions: S. cerevisiae sgs1 mgt1 strain, hits give high values
How it was run: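 Inhibition of yeast growth, normalised to vehicle-treated controls, is reported for a strain bearing genetic alterations in DNA damage repair.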

[8] = NCI Yeast Anticancer Drug Screen. Data for the CLN2oe strain (AID 163);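 note: 0% = growth of vehicle-only control cultures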; conditions: S. cerevisiae CLN2oe strain, hits give high values
How it was run: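 Inhibition relative to vehicle-treated yeast is reported. Cells: strain with genetic alteration in cell-cycle control, grown with compound.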

[9] = NCI Yeast Anticancer Drug Screen. Data for the cln2 rad14 strain (AID 165);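 note: 0% = growth equal to vehicle treated cultures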; conditions: S. cerevisiae cln2 rad14 strain, hits give high values
How it was run: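 Each compound was tested on cln2 rad14 yeast. Inhibition of growth was calculated against vehicle-exposed controls.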

[10] = NCI Yeast Anticancer Drug Screen. Data for the bub3 strain (AID 167); conditions: S. cerevisiae bub3 mutant strain, hits give high values
How it was run: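 Growth of a checkpoint-deficient yeast mutant is measured after compound exposure. Values represent inhibition relative to vehicle.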

[11] = NCI Yeast Anticancer Drug Screen. Data for the wt2 strain (AID 169);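 note: 0% = growth of vehicle-treated yeast cultures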; conditions: S. cerevisiae wt2 strain growth inhibition, hits give high values
How it was run: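 Inhibition of yeast growth was determined after compound treatment, normalised to controls receiving only vehicle.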

[12] = NCI Yeast Anticancer Drug Screen. Data for the mlh1 strain (AID 171);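 note: 0% = growth of vehicle-treated control cultures of the same strain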; conditions: S. cerevisiae mlh1 strain growth inhibition, hits give high values
How it was run: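 Vehicle-normalised growth inhibition of a repair- or checkpoint-altered yeast strain following compound treatment.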

[13] = NCI Yeast Anticancer Drug Screen. Data for the sgs1 strain (AID 173);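 note: 0% = growth of vehicle-only control cultures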; conditions: S. cerevisiae sgs1 mutant, hits give high values
How it was run: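 Screen format: yeast with repair or checkpoint alterations, compound exposure, growth read relative to vehicle.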

[14] = NCI Yeast Anticancer Drug Screen. Data for the mlh1 rad18 strain (AID 175); conditions: S. cerevisiae mlh1 rad18 strain growth inhibition, hits give high values
How it was run: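 Vehicle-treated cultures served as the reference for growth inhibition in a yeast strain carrying DNA damage repair alterations exposed to each compound.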

[15] = NCI Yeast Anticancer Drug Screen. Data for the rad18 strain (AID 177); conditions: S. cerevisiae rad18 mutant growth inhibition, hits give high values
How it was run: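 Test articles were incubated with altered yeast defective in DNA damage repair. Results are given as inhibition of growth versus vehicle.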

[16] = at 5.0 µM (retest, dose inferred, filed as 0.5)
[17] = at 50.0 µM (retest, dose inferred, filed as 5.0)

Measured: growth inhibition

CC(=O)SCCC[Si](C)(C)CCCSC(C)=O
active: [7]; at 50.0 µM 70.8%
inactive: [1]; at 1.2 µM -3% | [1]; at 3.7 µM -5% | [1]; at 11.0 µM -7% | [1]; at 33.0 µM 4% | [1]; at 100.0 µM 31% | [2]; at 1.2 µM -3% | [2]; at 3.7 µM 2% | [2]; at 11.0 µM 12% | [2]; at 33.0 µM 11% | [2]; at 100.0 µM 20% | [3]; at 1.2 µM -4% | [3]; at 3.7 µM -4% | [3]; at 11.0 µM -5% | [3]; at 33.0 µM 7% | [3]; at 100.0 µM 39% | [4]; at 1.2 µM 1% | [4]; at 3.7 µM 2% | [4]; [16] -1% | [4]; at 11.0 µM 5% | [4]; at 33.0 µM 21% | [4]; [17] 51% | [4]; at 50.0 µM 55.2% | [4]; at 100.0 µM 44% | [5]; at 1.2 µM -3% | [5]; at 3.7 µM -3% | [5]; [16] -2% | [5]; at 11.0 µM -5% | [5]; at 33.0 µM 3% | [5]; [17] 46% | [5]; at 50.0 µM 53.6% | [5]; at 100.0 µM 35% | [6]; at 1.2 µM -3% | [6]; at 3.7 µM 0% | [6]; at 11.0 µM 0% | [6]; at 33.0 µM 14% | [6]; at 100.0 µM 39% | [7]; [16] 1% | [7]; [17] 63% | [8]; at 1.2 µM -4% | [8]; at 3.7 µM -6% | [8]; at 11.0 µM -7% | [8]; at 33.0 µM 13% | [8]; at 100.0 µM 48% | [9]; [16] -6% | [9]; [17] 54% | [9]; at 50.0 µM 39% | [10]; at 1.2 µM -1% | [10]; at 3.7 µM 3% | [10]; [16] 10% | [10]; at 11.0 µM 3% | [10]; at 33.0 µM 23% | [10]; [17] 61% | [10]; at 50.0 µM 65.7% | [10]; at 100.0 µM 47% | [11]; at 1.2 µM -1% | [11]; at 3.7 µM -9% | [11]; at 11.0 µM -6% | [11]; at 33.0 µM 5% | [11]; at 100.0 µM 33% | [12]; at 1.2 µM -4% | [12]; at 3.7 µM -3% | [12]; at 11.0 µM -2% | [12]; at 33.0 µM 21% | [12]; at 100.0 µM 51% | [13]; at 1.2 µM -2% | [13]; at 3.7 µM 22% | [13]; at 11.0 µM 4% | [13]; at 33.0 µM 29% | [13]; at 100.0 µM 48% | [14]; [16] -2% | [14]; [17] 58% | [14]; at 50.0 µM 64.7% | [15]; at 1.2 µM -5% | [15]; at 3.7 µM 1% | [15]; at 11.0 µM 3% | [15]; at 33.0 µM 19% | [15]; at 100.0 µM 51%

O=C(NCCCCNCCCNC(=O)c1cc(-c2ccccc2)nc2ccccc12)c1cc(-c2ccccc2)nc2ccccc12
active: [1]; at 100.0 µM 91% | [2]; at 100.0 µM 91% | [3]; at 100.0 µM 94% | [4]; at 33.0 µM 81% | [4]; [17] 97% | [4]; at 50.0 µM 97% | [4]; at 100.0 µM 92% | [5]; at 50.0 µM 97.3% | [5]; at 100.0 µM 94% | [6]; at 33.0 µM 96% | [6]; at 100.0 µM 94% | [7]; at 50.0 µM 97.5% | [8]; at 100.0 µM 91% | [9]; at 50.0 µM 97.6% | [10]; at 50.0 µM 97.2% | [10]; at 100.0 µM 92% | [11]; at 100.0 µM 93% | [12]; at 100.0 µM 94% | [13]; at 100.0 µM 93% | [14]; [17] 92% | [15]; at 33.0 µM 89% | [15]; at 100.0 µM 91%
inactive: [1]; at 1.2 µM 6% | [1]; at 3.7 µM 2% | [1]; at 11.0 µM 2% | [1]; at 33.0 µM 5% | [2]; at 1.2 µM 1% | [2]; at 3.7 µM 4% | [2]; at 11.0 µM 12% | [2]; at 33.0 µM 32% | [3]; at 1.2 µM 2% | [3]; at 3.7 µM 2% | [3]; at 11.0 µM -1% | [3]; at 33.0 µM 59% | [4]; at 1.2 µM -5% | [4]; at 3.7 µM -5% | [4]; [16] -29% | [4]; at 11.0 µM -3% | [5]; at 1.2 µM -1% | [5]; at 3.7 µM -3% | [5]; [16] -15% | [5]; at 11.0 µM -4% | [5]; at 33.0 µM 56% | [5]; [17] 59% | [6]; at 1.2 µM 0% | [6]; at 3.7 µM -2% | [6]; at 11.0 µM 1% | [7]; [16] -16% | [7]; [17] 58% | [8]; at 1.2 µM 1% | [8]; at 3.7 µM -1% | [8]; at 11.0 µM -1% | [8]; at 33.0 µM 43% | [9]; [16] 40% | [9]; [17] 55% | [10]; at 1.2 µM -2% | [10]; at 3.7 µM -1% | [10]; [16] -8% | [10]; at 11.0 µM -2% | [10]; at 33.0 µM 50% | [10]; [17] 65% | [11]; at 1.2 µM 2% | [11]; at 3.7 µM -1% | [11]; at 11.0 µM -2% | [11]; at 33.0 µM 20% | [12]; at 1.2 µM 0% | [12]; at 3.7 µM -1% | [12]; at 11.0 µM 0% | [12]; at 33.0 µM 63% | [13]; at 1.2 µM 0% | [13]; at 3.7 µM 0% | [13]; at 11.0 µM 1% | [13]; at 33.0 µM 33% | [14]; [16] -13% | [14]; at 50.0 µM 39.5% | [15]; at 1.2 µM 0% | [15]; at 3.7 µM -1% | [15]; at 11.0 µM -1%
